Among all 16,000 compounds or so, about 5,800 (36%) were called active. Roughly 23% stayed inconclusive and do not appear here. Calls follow the shape of the dose curve; as a rule, active = well fitted curve in the direction sought with a large enough effect; inconclusive = small, poorly fitted or top-dose-only effect, or effect the other way; inactive = no such curve, though single readings can be large or run the other way. Some of the results follow.
Biological target: Cytochrome P450 2C19 (Homo sapiens) (UniProt P33261)
Sequence (P33261 whole entry, looked up): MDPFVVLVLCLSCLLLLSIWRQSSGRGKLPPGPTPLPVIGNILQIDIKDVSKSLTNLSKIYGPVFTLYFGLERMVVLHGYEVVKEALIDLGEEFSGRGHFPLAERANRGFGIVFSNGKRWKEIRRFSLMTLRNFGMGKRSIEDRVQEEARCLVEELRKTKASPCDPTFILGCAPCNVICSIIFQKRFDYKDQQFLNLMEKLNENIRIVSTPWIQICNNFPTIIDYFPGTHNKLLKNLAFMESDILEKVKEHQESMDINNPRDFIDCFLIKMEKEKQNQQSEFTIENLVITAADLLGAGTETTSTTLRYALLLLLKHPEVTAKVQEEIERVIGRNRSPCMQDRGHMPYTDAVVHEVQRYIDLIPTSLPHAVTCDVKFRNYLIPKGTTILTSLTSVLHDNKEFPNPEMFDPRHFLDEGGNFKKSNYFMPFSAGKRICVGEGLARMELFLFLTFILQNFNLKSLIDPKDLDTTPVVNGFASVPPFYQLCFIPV
Assay: Cytochrome panel assay with activity outcomes
Conditions: recombinant CYP, pro-luciferin dealkylation, luminescence, p450-cyp2c19; series mostly up to 57.1 µM; activity, negative = inhibition: at the top concentration
% is scaled to controls: 0 for no effect and ±100 for the full control effect.

Row | SMILES | activity, negative = inhibition | AC50
1 | C=CCN1CC[C@@]23c4c5ccc(O)c4O[C@H]2/C(=N\N=C2/CC[C@@]4(O)[C@H]6Cc7ccc(O)c8c7[C@@]4(CCN6CC=C)[C@@H]2O8)CC[C@]3(O)[C@@H]1C5 | – | inactive
2 | CN1CCc2cc3c(cc2[C@@H]1[C@@H]1OC(=O)c2c1ccc1c2OCO1)OCO3 | – | 50.1 nM (active)
3 | COc1cccc2c1[C@H](CO)N1[C@H](C#N)[C@@H]3C[C@H](C(=O)O)[C@@H]([C@@H]1C2)N3C | 11.2% [at 11.4 µM] (inactive) | –
4 | CC1=C2[C@@H]3OC(=O)[C@@H](C)[C@@H]3CC[C@]2(C)C=CC1=O | -26.3% [at 25.6 µM] (inactive) | –
5 | O=C(Oc1ccc(S(=O)(=O)F)cc1F)c1ccccc1Cl | 11.2% [at 11.4 µM] (inactive) | –
6 | CC[C@@]1(O)C(=O)OCc2c1cc1n(c2=O)Cc2cc3c(NC(=O)CN)cccc3nc2-1 | 11.8% [at 11.4 µM] (inactive) | –
7 | O=C1c2cc([N+](=O)[O-])ccc2-c2ccc3c4ccc5c6c(ccc(c7ccc1c2c73)c64)C(=O)c1cc([N+](=O)[O-])ccc1-5 | -4.82% [at 11.4 µM] (inactive) | –
8 | O=C1NC(=S)NC(=O)C1=Cc1cccc2cc3ccccc3cc12 | -39.2% [at 11.4 µM] (inactive) | –
9 | CN(CCC(=O)O)C1=Nc2ccc(Cl)cc2C(c2ccccc2)=[N+]([O-])C1 | -1.35% [at 11.4 µM] (inactive) | –
10 | CC(=O)OCC(=O)[C@@H]1CC[C@H]2[C@H]3CC[C@H]4C[C@@H](O)CC[C@]4(C)[C@@H]3C(=O)C[C@@]12C | -17.1% [at 25.6 µM] (inactive) | –
11 | C[C@@H]1[C@@H](C)N1C[C@H](O)Cn1ccnc1[N+](=O)[O-] (stereo partly specified) | 3.22% [at 11.4 µM] (inactive) | –
12 | CCN1C[C@]2(COC(=O)c3ccccc3N3C(=O)C[C@H](C)C3=O)CC[C@H](OC)[C@@]34[C@@H]5C[C@H]6[C@H](OC)[C@H]5[C@](O)(C[C@@H]6OC)[C@@](O)([C@@H](OC)[C@@H]23)[C@@H]14 | 3.08% (inactive) | –
13 | O=c1c2ccccc2c2ccccc2c(=O)n1-c1cc2c3ccccc3ccc2c2ccccc12 | – | 158 nM (active)
14 | CC1(C)CCC(C)(C)c2c1ccc(O)c2Cc1c(O)ccc2c1C(C)(C)CCC2(C)C | -38.9% [at 11.4 µM] (inactive) | –
15 | Cc1o[nH]c(=O)c1C[C@@H](N)C(=O)O | – | inactive
16 | Cc1c2cc[n+](CCN3CCCCC3)cc2c(C)c2c1[nH]c1ccc(O)cc12 | 17.2% [at 11.4 µM] (inactive) | –
17 | CC[C@H]1CN2CCc3cc(OC)c(OC)cc3[C@H]2C[C@@H]1C[C@H]1NCCc2c1[nH]c1ccc(O)cc21 | 34.7% [at 11.4 µM] (inactive) | –
18 | CC1=C2C(=O)[C@@H]3[C@@H](CC=C4C[C@@H](O)CC[C@@]43C)[C@H]2CC[C@@]12O[C@H]1C[C@H](C)CN[C@H]1[C@@H]2C | 15.9% [at 11.4 µM] (inactive) | –
19 | COc1ccc2c(c1OC)C(=O)O[C@H]2[C@H]1c2cc3c(cc2CCN1C)OCO3 | – | 1260 nM (active)
20 | C=CCN1CC[C@]23c4c5ccc(O)c4O[C@@H]2/C(=N/NC(=O)c2ccccc2)CC[C@@]3(O)[C@H]1C5 | -19.2% (inactive) | –
21 | CC[C@@H](CO)NC(=O)[C@H]1C=C2c3cccc4c3c(cn4C)C[C@H]2N(C)C1 | – | 126 nM (active)

Source: PubChem BioAssay AID1851 (National Center for Advancing Translational Sciences (NCATS), 2009)
